Sampled rows, rich in hits. Any-hit rate of the full collection: about 8%.
SW480 rerep – DNA re-replication induction in SW480 cells; hit rate 1.8% among 340,000; AID 624297; SW480 DNA re-replication, Hoechst DNA content imaging, 48 h; Potency, µM (doses to about 46.1 µM), without a hit: at the highest dose re-replication activation, most hits filed as activators; note: % of control where 0% means no effect; nearly all actives have a fitted effect of over 55% in size
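Image-based DNA-content assay: after two days of treatment, nuclei were labelled with the DNA dye Hoechst and imaged, and hits were compounds raising the count of nuclei showing high fluorescence intensity.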
HT1080NT lethal – kills 2HG-producing HT-1080-NT fibrosarcoma cells; Potency, µM (highest dose often 46.1 µM), for the others: top-dose activity, negative = less viability, usual class: cytotoxic; HT-1080-NT fibrosarcoma viability, CellTiter-Glo ATP luminescence, 48 h; AID 686970; hit rate 1.6% among 360,000;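 note: NT is the 2HG producing partner of a matched IDH1 knockdown line; 0% = DMSO-treated cells and -100% = media-only wells without cells; nearly all actives have a fitted effect of over 55% in size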
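Read-out is CellTiter-Glo luminescence after 10 minutes at room temperature, following 48 hours' compound treatment of HT-1080-NT cells (750 cells/well, RPMI, 5% FBS, 37 degrees C).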
KB-V1 MDR tox – KB-V1 MDR subline cytotoxicity | KB-V1 MDR cells viability, CellTiter-Glo, 72 h | Potency, µM (top dose mostly 46.1 µM), hits mostly cytotoxic | AID 1347076 | hit rate 3.4% among 400,000; note: % is set by controls: 0 for no effect and ±100 for the full control effect; nearly all actives have a fitted effect of over 60% in size
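Luminescent ATP read-out (CellTiter-Glo, 10 min) measures survival of drug-selected KB-V1 MDR cells after 72 h, 37 degrees C compound exposure. Medium: phenol-red-free DMEM, 10% FBS. Values from fitted concentration-response curves.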
HT1080 IDH1KD tx – HT-1080 IDH1 knockdown cell toxicity (counter line); HT-1080 IDH1 knockdown viability, ATP luminescence, 48 h; Potency, µM (series often up to 46.1 µM), for the others: top-dose activity, negative = toxicity, hits mostly cytotoxic; hit rate 2% among 360,000;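 note: 0% = DMSO wells and -100% = cell-free medium wells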
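Knockdown cells (IDH1KD HT-1080) received compounds 2 h after plating at 750 cells/well and were kept 48 h at 37 °C in 5% FBS RPMI. A CellTiter-Glo luminescence read gave % activity for curve fitting.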
KB-3-1 tox – kills parental KB-3-1 adenocarcinoma cells; KB-3-1 viability, CellTiter-Glo ATP luminescence, 72 h; AID 1347075; hit rate 1.4% among 400,000; Potency, µM (titrated, usually from 46.1 µM), most hits filed as cytotoxic; note: % is set by controls: 0 for no effect and ±100 for the full control effect; nearly all actives have a fitted effect of over 60% in size
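Using CellTiter-Glo luminescence, growth of non-resistant KB-3-1 adenocarcinoma cells is assessed 72 h after pin-tool compound addition at 37 °C. Normalized responses across the concentration series yield fitted curves.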
MCF10A rerep – inducers of DNA re-replication in MCF 10A breast cells | hit rate 2.9% among 350,000 | Potency, µM (titrated, usually from 46.1 µM), for the others: at the top dose activity, positive = re-replication, most hits filed as activators | MCF 10A DNA re-replication, Hoechst nuclear intensity, 48 h; note: % of control where 0% means no effect; nearly all actives have a fitted effect of over 50% in size
* = called active by the depositor; i = inactive; ? = inconclusive; . = no result given; ! = not confirmed by another sample. Calls come from the whole dose curve; as a rule, active = well fitted curve in the direction sought with a large enough effect; inconclusive = small, poorly fitted or top-dose-only effect, or another doubt; inactive = no such curve, though single readings can be large; an effect the other way counts as inactive or inconclusive. Potency is the fitted concentration of half-maximal effect.

SMILES | SW480 rerep | HT1080NT lethal | KB-V1 MDR tox | HT1080 IDH1KD tx | KB-3-1 tox | MCF10A rerep
COc1ccc(N2CC(C(=O)N/N=C/c3ccc([N+](=O)[O-])cc3)CC2=O)cc1 (centres undefined) | -8% | 8% | i | 5% | i | 15%
COc1cccc(CN2CCN(Cc3cc(OC)c(OC)cc3[N+](=O)[O-])CC2)c1 | 5% | 7% | 21µM* | 2% | i | 13%
CCCCN=C1SC(C(=O)Nc2sc3c(c2C(=O)OC)CCC3)C(N)=C1C(=O)N1CCOCC1 (centres undefined) | 354% | -11% | i | 3% | i | 21µM*
CCc1ccc(NS(=O)(=O)c2ccc3c(c2)oc(=O)n3C)cc1 | -6% | -10% | i | -12% | i | -4%
COc1ccc(-c2csc(NC(=O)c3c(OC)cccc3OC)n2)cc1 | 4% | 4% | i | 0% | i | ?
COc1ccc(CN(C)S(=O)(=O)c2nnc(NC(=O)c3cccc(OC)c3)s2)cc1 | -7% | -13% | ? | -4% | i | ?
COc1ccc(C2CC(c3ccccc3O)=NN2c2ccccc2)cc1 (centres undefined) | 18µM* | 2% | i | 8% | i | 16µM*
COc1cc(CN2CCN(Cc3c[nH]c4ccccc34)CC2CCO)cc(OC)c1 (centres undefined) | 1% | -15% | i | -17% | i | 0%
COC(=O)C=CC(=NNc1ccccc1)c1ccccc1 | ? | -14% | i | -20% | i | 18µM*
CN[C@H]1CCc2cc(OC)c(OC)c(OC)c2-c2ccc(N(C)CC(OC)OC)c(=O)cc21 | ? | 4.1µM* | ? | ? | 2.6µM* | 131%
CCC(CN(C)C)Oc1cc(NCc2ccccc2)c2ncn(C(C)C)c2c1 (centres undefined) | 18µM* | -13% | i | -13% | i | ?
COc1ccc(OCC(=O)Nc2cccc(-c3nc4ccccc4s3)c2C)cc1 | . | . | i | . | i | .
Cc1ccc(N2C(=O)CCSC23C(=O)N(Cc2ccc(F)cc2)c2ccccc23)cc1 (centres undefined) | . | . | ? | . | i | .
c1ccc2c(c1)CCCN2 | . | . | i | . | i | .
Cc1ccc(-c2nn3c(C)nnc3c3ccccc23)cc1S(=O)(=O)N1CCN(CCO)CC1 | -6% | -5% | i | -18% | i | 13%
COc1ccc(CCn2c(=S)[nH]c(=O)c3[nH]cnc32)cc1OC | . | 3% | . | 15% | . | .
CC(C)C(NS(=O)(=O)c1ccc2c(c1)oc(=O)n2C)C(=O)NCCc1ccccc1 (centres undefined) | . | . | i | . | i | .
Nc1nn2cc(-c3ccccc3)nc2c2ccccc12 | -2% | ? | 16µM* | ? | i | 2%
NC(=S)N/N=C/c1cccc(/C=N/NC(N)=S)c1 | 3% | 28% | i | 30% | i | 4%
Cc1ccc2c(CNCc3ccccc3)cc(=O)oc2c1 | 8.2µM* | 5.2µM* | 3.7µM* | 8.2µM* | 5.2µM* | 12µM*
O=C(CN1CCc2ccccc2C1)N1CCN(S(=O)(=O)c2ccccc2)CC1 | -10% | 2% | ? | 6% | i | 21%
O=C(COC(=O)/C=C/c1cccc(C(F)(F)F)c1)NCCN1C(=O)CSC1=O | 12% | -2% | . | 0% | . | 26µM*
CCCC(=O)Nc1ncnc2c1ncn2C1OC2COP(=O)(O)OC2C1OC(=O)CCC (centres undefined) | -1% | . | . | . | . | 0%
COC(=O)c1cc(OC)c(OC)cc1NC(=O)CN1CCCCC1 | -4% | 26% | 16µM* | 15% | i | 16%
Cc1ccc(/C=C/c2nc3ccccc3c(=O)[nH]2)cc1 | ? | -5% | i | -12% | i | ?
SMILES | SW480 rerep | HT1080NT lethal | KB-V1 MDR tox | HT1080 IDH1KD tx | KB-3-1 tox | MCF10A rerep
c1ccc(N2N=C(c3cccs3)CC2c2ccco2)cc1 (centres undefined) | 8.2µM* | -4% | i | -7% | i | 8.2µM*
CCOC(=O)c1cc([N+](=O)[O-])c([N+](=O)[O-])cc1NC(C)=O | ? | 7.3µM* | i | ? | ? | 10µM*
COc1ccc(NC2=C(NCCO)C(=O)c3ccccc3C2=O)cc1 | 18µM* | 13µM* | 21µM* | 8.2µM* | ? | ?
COC(=O)c1cc(OC)c(OC)cc1NCC(=O)Nc1ccc(C)cc1 | -51% | 0% | 23µM* | 2% | i | 2%
COc1ccc(-c2noc(-c3ccc(NCc4cccnc4)c([N+](=O)[O-])c3)n2)cc1OC | . | . | i | . | i | .
O=C(Nc1ccc(-c2nc3cc(NC(=O)c4ccc(Cl)cc4)ccc3o2)cc1)c1ccc(Cl)cc1 | . | . | i | . | i | .
CC1Cc2ccccc2N1C(=O)CO/N=C/c1ccccc1OC(F)F (centres undefined) | 16µM* | -2% | ? | -19% | i | 3%
CC(=O)c1c(C)[nH]c(C(=O)Nc2cccc(S(=O)(=O)N(C)c3ccccc3)c2)c1C | 23µM* | ? | ? | ? | ? | 23µM*
Cc1ccccc1S(=O)(=O)Nc1nc2ccccc2nc1N1CCc2ccccc2C1 | ? | -9% | 21µM* | -19% | i | 13%
O=c1[nH]c(SCc2cccc(F)c2)nc2c1CCCC2 | -11% | -2% | 15µM* | 1% | i | 12%
Fc1cc2[nH]c(=S)[nH]c2cc1Cl | 6% | -1% | 3.7µM* | 1% | 8.2µM* | 0%
CCCc1n[nH]c(=O)c2c1nnn2Cc1ccccc1 | 5% | 2% | i | -2% | i | -2%
CCOC(=O)c1ccc(NC(=O)c2c(NCc3cc(OC)c(OC)cc3OC)sc3c2CCCC3)cc1 | . | . | i | . | i | .
Cc1noc(C)c1S(=O)(=O)Nc1ccc(C(C)C)cc1 | ? | -7% | i | 0% | i | 23µM*
CC(=O)Oc1cc(C)c(OC(C)=O)c2ccccc12 | 27µM* | . | . | . | . | ?
COc1ccc(/C=C2\N=C(SC)N(C)C2=O)cc1 | -2% | 7% | ? | 9% | i | ?
COc1cc(C(c2c(C)[nH][nH]c2=O)c2c(C)[nH][nH]c2=O)ccc1OCc1ccc([N+](=O)[O-])cc1 | ? | 0% | i | 13% | i | 21µM*
CCCCC[C@@H](C)N1C[C@@H](COCc2ccccc2)Oc2cc(N3CC[C@H](N(C)C)C3)ccc2S1(=O)=O | . | 21µM* | ? | ? | ? | .
Cc1cc(N/N=C/c2ccc(O)cc2O)nc(-n2nc(C)cc2C)n1 | ? | -30% | ? | ? | ? | 5.2µM*
CCC(C)OC(=O)/C(C#N)=C\c1ccc(-c2cccc(C(F)(F)F)c2)o1 (centres undefined) | . | . | i | . | i | .

High-throughput results as filed in PubChem BioAssay.
